MEKK3 PB1 HTS: MEKK3-MEK5 PB1 interaction, increase or decrease; Q99759; bead-based flow cytometry, Alexa488-MEK5 binding to MEKK3; actives lie on both sides; 0 = blocked by unlabeled MEK5, 100 = vehicle; binding response (% of control), % at 10 µM; 290,000 tested, 1.4% active;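 active = binding response more than 3 SD above or below the average of its plate-row segment, actives on both sides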;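 also: Alexa488 bead fluorescence after subtracting the streptavidin-only scavenger bead signal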
NTR1 ag: NTR1 (human) agonism; NTR1-U2OS beta-arrestin-GFP spot imaging, agonist mode; activation, % at 20 µM; 330,000 tested, 0.17% active; AID 493036;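 active = activation at or above 40% of the spot to cytoplasm intensity ratio, with at least 20 cells analyzed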
Target sequence (P30989 whole entry, looked up): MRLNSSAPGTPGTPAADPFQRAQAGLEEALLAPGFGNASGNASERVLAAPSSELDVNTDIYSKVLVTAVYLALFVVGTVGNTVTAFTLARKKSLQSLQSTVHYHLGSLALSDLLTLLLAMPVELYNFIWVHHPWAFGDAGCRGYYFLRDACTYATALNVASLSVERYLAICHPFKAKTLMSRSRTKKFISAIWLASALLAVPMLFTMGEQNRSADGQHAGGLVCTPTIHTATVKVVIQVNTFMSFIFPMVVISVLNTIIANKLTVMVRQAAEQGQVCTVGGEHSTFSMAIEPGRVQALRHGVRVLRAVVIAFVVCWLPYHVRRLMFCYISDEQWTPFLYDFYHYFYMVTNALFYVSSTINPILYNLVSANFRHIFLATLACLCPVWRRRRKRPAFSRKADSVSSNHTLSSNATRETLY
ANO1 activ: activates or potentiates the mouse TMEM16A chloride channel | Q8BHY3 | HEK293 TMEM16A/YFP-H148Q/I152L, iodide quench fluorescence; active compounds read low | B-score at 10 µM | 340,000 tested, 0.3% active | AID 623877;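 active = fluorescence-ratio B-score plate-corrected deviation score at least 3 library SD below zero, with starting fluorescence score within 5 deviations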;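 also: channel opened by trigger with iodide after compound preincubation; score built on the fluorescence ratio of max minus min over baseline; more negative score means more quench and so TMEM16A activation or potentiation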
MEKK2 mut-MEK5: signal of MEK5 binding to mutant human MEKK2 PB1 domain. bead flow cytometry, Alexa488-MEK5 binding to MEKK2 mutant. percent response, % at 10 µM. 290,000 tested, 0.35% active. AID 1530; in the data active = percent response above about 24%, passing the limit was not always enough
MEKK2 WT-MEK5: raises or lowers MEK5 binding to wildtype human MEKK2 PB1 domain; AID 1531; bead flow cytometry, Alexa488-MEK5 binding to MEKK2 WT; actives lie on both sides; binding response (% of control), % at 10 µM; 290,000 tested, 1.1% active; in the data active = binding response below about 67% or above about 130%
TMEM16A inh: blocks the mouse calcium-activated chloride channel TMEM16A; Q8BHY3; HEK293 TMEM16A/YFP iodide influx fluorescence, ionomycin; normalized B-score (activity score, 25-100; higher = stronger inhibition) at 10 µM; 310,000 tested, 1.2% active;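 active = ratio plate-corrected score three or more library SD toward inhibition, starting fluorescence score within five deviations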;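 also: score derived from kinetic fluorescence span divided by baseline fluorescence per well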
MEKK2wt confirm: raises or lowers MEK5 binding to wildtype human MEKK2, retest; shares compounds with MEKK3 PB1 HTS; bead flow cytometry, Alexa488-MEK5 binding to MEKK2 WT; actives lie on both sides; binding response (% of control), % at 10 µM; 5,900 tested, 2.4% active; AID 1892; in the data active = binding response below about 16% or above about 210%; inactive = in between
MEKK2mut-MEK5: signal of MEK5 binding to mutant human MEKK2, retest; percent response, % at 10 µM; shares compounds with MEKK3 PB1 HTS; bead flow cytometry, Alexa488-MEK5 binding to MEKK2 mutant; 5,900 tested, 2% active; in the data active = percent response mostly above about 71%, no sharp cut-off; inactive = mostly below about 38%;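 also: higher means compound restores mutant binding toward wildtype level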
MEKK3-MEK5 inh: confirmation of inhibitors of MEK5 binding to human MEKK3. shares compounds with MEKK3 PB1 HTS. bead flow cytometry, Alexa488-MEK5 binding to MEKK3; active compounds read low. binding response (% of control), % at 10 µM. 5,900 tested, 1.8% active. AID 1894;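 active = binding response below 72% of control, or above a set upper limit, though filed actives all read lower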;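 also: lower values mean stronger disruption of MEK5 binding to MEKK3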
Hits are given with their value; i = inactive; nt = no result given; [ ] = another dose, or the depositor's remark. Only some compounds are listed: those with a hit (about 3.4% of all), similar ones and a draw of the others.

SMILES | MEKK3 PB1 HTS | NTR1 ag | ANO1 activ | MEKK2 mut-MEK5 | MEKK2 WT-MEK5 | TMEM16A inh | MEKK2wt confirm | MEKK2mut-MEK5 | MEKK3-MEK5 inh
COc1ccc(-n2c(SCC(=O)N(C)C3CCS(=O)(=O)C3)nc3ccc(O)cc3c2=O)cc1OC (centres undefined) | nt | i | i | nt | nt | nt | nt | nt | nt
CCOC(=O)C1CCN(CC(O)COc2ccc(C(C)(C)C)cc2)CC1 (centres undefined) | i | i | i | i | i | i | nt | nt | nt
O=C(Nc1nnc(SCC(=O)N2CCCCC2)s1)c1c(F)cccc1F | i | i | i | i | i | i | nt | nt | nt
O=C(Cn1c2c(c(=O)n3ncnc13)CCC2)N/N=C/c1ccc(Cl)cc1 | 48[inhibitor] | i | i | i | i | i | i | i | i
CCOc1ccc(OCCOCCn2ccnc2)cc1 | i | i | i | i | i | i | nt | nt | nt
Cc1ccc(C(=O)Nc2nc(-c3ccccc3)c(-c3ccccc3)o2)cc1 | i | i | i | i | i | i | nt | nt | nt
COc1ccc(-c2cnnn2-c2ccc([N+](=O)[O-])cc2)cc1 | i | i | i | i | i | i | nt | nt | nt
Cc1nc(-c2ccc(F)cc2)c(CC(=O)N2CCN(S(=O)(=O)c3cccc(Cl)c3)CC2)s1 | nt | i | i | nt | nt | i | nt | nt | nt
CCC(=O)c1ccc(OCC(O)Cn2c(C)nc3ccccc32)cc1 (centres undefined) | i | i | i | i | i | i | nt | nt | nt
CC[C@]1(C(=O)OC)[C@H]2C(=O)N(C)C(=O)[C@H]2[C@H]2CN=C(SCc3ccc(C)cc3)N21 | nt | i | nt | nt | nt | nt | nt | nt | nt
CC1(C)CC(=O)C2=C(C1)N1C(=C(C#N)C2c2ccc(Cl)cc2)N=C(N)c2ccccc21 (centres undefined) | 1.0[inhibitor] | i | i | i | 2.0[inhibitor] | i | i | i | i
CCOC(=O)C1(Cc2cccc(F)c2)CCN(Cc2cnn(CC)c2)CC1 | i | i | i | i | i | i | nt | nt | nt
Cc1ccccc1OCc1n(CC(=O)OC2CC(C)CCC2C(C)C)c2ccccc2[n+]1C (centres undefined) | i | i | i | i | 159 | 100 | i | i | i
CN1C(=O)/C(=C\c2ccccc2OCc2ccccc2)SC1=S | i | i | i | i | i | i | nt | nt | nt
CCN1CCN(c2ccc(NC(=O)CCc3c(C)nc4c(-c5ccc(F)cc5)c(C)nn4c3C)cc2)CC1 | i | i | i | i | 146 | i | i | i | i
Nc1nc(N2CCN(c3ccc(F)cc3)CC2)n[nH]1 | i | i | i | i | i | i | nt | nt | nt
CCc1ccc(OCC(=O)NC(=S)Nc2ccc(F)cc2)c(Br)c1 | 53[inhibitor] | i | i | i | i | i | i | i | i
CCN(CC)c1nc2c(s1)C(=O)CC(C)(C)C2 | i | i | i | i | i | i | nt | nt | nt
COc1ccc(-n2c(=O)c3ccccc3n(CC(=O)Nc3cccc(OC)c3)c2=O)cc1 | 50[inhibitor] | i | i | i | i | i | i | i | i
O=C(Nc1nnc(-c2ccccc2Cl)s1)C1CCN(S(=O)(=O)c2ccc(Cl)cc2)CC1 | 140 | i | i | i | i | i | i | i | i
O=C1NC2(CCCC2)N=C1c1ccc(F)cc1 | 122 | i | i | i | i | i | i | i | i
O=c1cc(NS(=O)(=O)c2ccccc2)nc(SCc2ccc(Cl)cc2)[nH]1 | 129 | nt | i | i | i | i | i | i | i
Cc1cc(C)c2cc3c(ccn3C3OC[C@H](O)[C@H](O)[C@H]3O)cc2n1 (some centres undefined) | i | i | i | i | 6.0[inhibitor] | i | i | i | i
CCOC(=O)/C(C#N)=C/c1cc2cc(C)c(C)cc2nc1Cl | i | i | i | i | i | i | nt | nt | nt
O=C(c1cscn1)N1CCCC(N2CCN(c3ccc(F)cc3)CC2)C1 (centres undefined) | i | i | i | i | i | i | nt | nt | nt
SMILES | MEKK3 PB1 HTS | NTR1 ag | ANO1 activ | MEKK2 mut-MEK5 | MEKK2 WT-MEK5 | TMEM16A inh | MEKK2wt confirm | MEKK2mut-MEK5 | MEKK3-MEK5 inh
O=C(NCc1cccs1)N[C@@H](Cc1ccccc1)C(=O)O | 1.0[inhibitor] | i | i | i | -2.0[inhibitor] | i | i | i | i
O=C(CSc1nc2ccccc2[nH]1)Nc1nc(-c2ccc(Br)cc2)cs1 | 173 | i | i | i | i | i | i | i | i
O=C(CN(Cc1ccccc1Cl)C(=O)CNS(=O)(=O)c1ccccc1)NCC1CCCO1 (centres undefined) | i | i | i | i | i | i | nt | nt | nt
CCC12CN3CCN(CC(C3)/C1=N\NC(=O)Nc1ccccc1)C2 | 129 | i | i | i | i | i | i | i | i
CCN=C1S/C(=C\c2ccc(N3CCOCC3)cc2C)C(=O)N1CC | i | i | i | i | i | i | nt | nt | nt
Cc1nn2c(COc3ccc(NC(=O)c4ccccc4)cc3)nnc2c2ccccc12 | 147 | i | i | i | i | i | i | i | i
O=[N+]([O-])c1ccc2nc(-c3ccncc3)[nH]c2c1 | i | i | i | i | i | i | nt | nt | nt
COCCNC(=O)C(c1ccc(F)cc1)N(C(=O)CCC(=O)Nc1ccccn1)C1CCCCC1 (centres undefined) | i | i | i | i | i | i | nt | nt | nt
S=c1sc(SCCOc2ccccc2)nn1-c1ccccc1 | 132.0 | i | i | i | i | i | i | i | i
CCOc1ccc(S(=O)(=O)N2CCC(C(=O)NCC3CCCO3)CC2)cc1C (centres undefined) | i | i | i | i | i | i | nt | nt | nt
Cc1cccc(C)c1OCC(O)CN1CCC(CN2C(=O)c3cccc4cccc(c34)C2=O)CC1 (centres undefined) | i | i | i | i | 150 | i | i | i | i
CCN(CC)c1ccc(/C=C/C(=O)c2ccc(Br)cc2)cc1 | i | nt | i | 431.0 | 344.0 | i | i | i | i
COc1ccc(C2C3=C(CC(C)(C)CC3=O)Oc3ncn(Cc4ccco4)c(=N)c32)cc1 (centres undefined) | 2.0[inhibitor] | i | i | i | -1.0[inhibitor] | i | i | i | i
O=C(CCC1CCCCC1)NCCN1C2=NC[C@@H](Cc3ccccc3)N2C[C@H]1Cc1ccc(O)cc1 | i | i | i | i | 149 | i | i | i | i
O=S1(=O)N=C(N2CCOCC2)c2ccccc21 | i | i | i | i | i | i | nt | nt | nt
CC(C)(CO)CN1CCC(n2nccc2NC(=O)C2CCCC2)CC1 | i | i | i | i | i | i | nt | nt | nt
Cc1ccc2c(Cl)c(C)c(N3CCCCC3)nc2n1 | 131 | i | i | i | i | i | i | i | i
COCCNC(=O)C(c1ccc(C)o1)N(CCOC)C(=O)Cn1nnc2ccccc21 (centres undefined) | i | i | i | i | i | i | nt | nt | nt
COc1cc(OC)c2c(-c3ccccc3)cc(=O)oc2c1C(CCN1CCCC(C)C1)c1ccc(N(C)C)cc1 (centres undefined) | i | i | i | 41 | 222 | i | i | i | i
CCOc1ccc(/C=C/C(=O)NCc2ccccc2)cc1 | 137.0 | i | i | i | i | i | i | i | i
N#CCCN(C(=O)COC(=O)c1cc2ccccc2oc1=O)c1ccccc1 | nt | i | i | nt | nt | nt | nt | nt | nt
